Source: PubChem BioAssay
ATXN2 expr inh: ATXN2 expression inhibition | AID 1745845 | HEK-293 ATXN2-luciferase reporter, luminescence, 24 h | Potency, µM (series often up to 57 µM), usual class: inhibitors | hit rate 0.72% among 360,000; further: nearly all actives have a fitted effect of over 55% in size
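ATXN2-luciferase reporter cells (luciferase flanked by upstream and downstream ATXN2 gene portions) were treated 24 h at 37 °C with compounds at up to 57 uM. SteadyGlo luminescence gave expression; GF-AFC fluorescence gave viability.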
S2 tox: cell viability loss in ATXN counter-screen; Potency, µM (doses to about 56.7 µM), hits mostly cytotoxic; S2 cells (HEK-293 line with an ATXN2-luciferase reporter) viability, CellTiter-Fluor protease fluorescence, 24 h; AID 651635; hit rate 0.49% among 400,000; further: nearly all actives have a fitted effect of over 40% in size
Nrf2 inh: blocks Nrf2 signaling; hit rate 2.1% among 360,000; AID 504444; Potency, µM (series often up to 46 µM), actives largely listed as inhibitors; A549 ARE-Fluc reporter, luciferase luminescence, 18-24 h; further: nearly all actives have a fitted effect of over 60% in size
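Nrf2 activity is the BugLite luminescence, read 15 min after reagent at room temperature, following CellTiter-Fluor cytotoxicity readout (30 min, 37C). Compound titrations were applied for 18-24 h to 5000 A549 ARE_Fluc cells/well in 5% FBS OPTI-MEM.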
A549 viability: A549 cytotoxicity, counter-screen for Nrf2 inhibitors; A549 ARE-Fluc cells, CellTiter-Fluor viability, 18-24 h; Potency, µM (titrated, usually from 46 µM), usual class: inhibitors; hit rate 0.16% among 390,000
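A549 ARE-Fluc cells in 5% FBS OPTI-MEM, 5000 cells/well, rested 2 h then exposed to compounds in concentration-response for 18-24 h at 37 °C. Viability by CellTiter-Fluor fluorescence (Ex 405/Em 525) after 30 min; luciferase luminescence (BugLite, 15 min, RT) read afterwards.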
Nrf2 activator: activators of Nrf2 (ARE) signaling; hit rate 0.31% among 410,000; AREc32 ARE-luciferase reporter (MCF7-derived line), luminescence, 24 h; Potency, µM (titrated, usually from 46.1 µM), hits mostly activators; AID 624171; further: nearly all actives have a fitted effect of over 65% in size
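AREc32 cells carrying an ARE-driven firefly luciferase, 1000 cells/well in OPTI-MEM with 5% FBS, dosed after overnight attachment and incubated 24 hr at 37 deg C. Steady-Glo luminescence read after 30 min at RT.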
Each line names hits and unclear results; the compound was inactive in the other large screens; ! = a repeat was not active. Most compounds without a hit are left out; they make up all but 2.9% or so of the library. The call rests on the fitted dose curve; in most records, active means well fitted curve in the direction sought with a large enough effect; inconclusive means small, poorly fitted or top-dose-only effect, or another doubt; inactive means no such curve, though single readings can be large; an effect the other way counts as inactive or inconclusive.

Cc1ccc(OCCCn2c(CO)nc3ccccc32)cc1	none (no result: Nrf2 inh)
CC[n+]1c(/C=C/c2ccc(N(C)C)cc2)ccc2ccccc21	ATXN2 expr inh inconclusive, Nrf2 inh 8.2µM, A549 viability 21µM (no result: S2 tox)
COc1ccc(C[C@@H]2OC3(C=CC(=O)C=C3)O[C@H]2Cc2ccc(OC)cc2)cc1	ATXN2 expr inh inconclusive, Nrf2 inh inconclusive, A549 viability inconclusive (no result: S2 tox)
Cc1ccc(C)c(N2CCN(CCCNC(=O)c3cnn(-c4cccc(Cl)c4)c3C3CCN(C(=O)OC(C)(C)C)CC3)CC2)c1	Nrf2 inh inconclusive, A549 viability inconclusive (no result: ATXN2 expr inh, S2 tox)
CC1(C2CC2)NC(=O)N(CC(=O)N2CCN(c3cccc(C(F)(F)F)c3)CC2)C1=O (configuration not stated)	Nrf2 inh 11.6µM
O=C1N/C(=N\N=C\c2ccco2)SC1Cc1ccccc1[N+](=O)[O-] (configuration not stated)	S2 tox 11µM, Nrf2 activator inconclusive (no result: ATXN2 expr inh)
COCc1cc(=O)[nH]c(SCCS(=O)(=O)c2ccc(C)cc2)n1	none
COCc1ccc(CN2CCOc3ccc(C4=CCCCC4)cc3C2)o1	none (no result: ATXN2 expr inh, Nrf2 inh, A549 viability, Nrf2 activator)
COC(=O)c1cc(=O)n(Cc2ccc(OC)c(OC)c2)c(=Nc2ccc(F)cc2)s1	Nrf2 inh inconclusive, A549 viability inconclusive
CCN(CC)CCCNC(=O)c1ccc2c(Cl)c3c(nc2c1)CCCC3	ATXN2 expr inh 28.2µM, S2 tox 20µM!
COc1ccc(NS(=O)(=O)c2ccc3c(c2)CC(C)N3C(=O)C2CCC2)cc1OC (configuration not stated)	A549 viability inconclusive (no result: ATXN2 expr inh, S2 tox, Nrf2 inh)
N#Cc1ccccc1NC(=O)c1ccccc1OCC(=O)NCc1ccco1	Nrf2 activator 11.2µM
O=C(CCNS(=O)(=O)c1ccc2c(c1)CCCC(=O)N2)NCc1ccc(Cl)cc1	Nrf2 inh inconclusive
COc1ccc(OC)c(CCNC(=O)c2cc3cccc4c3n2CC(C)S4)c1 (configuration not stated)	none (no result: ATXN2 expr inh, S2 tox)
O=C(NC1CC(=O)N(c2cccc(F)c2)C1)c1ccc(S(=O)(=O)N2CCCCC2)cc1 (configuration not stated)	none (no result: ATXN2 expr inh, S2 tox, Nrf2 inh)
N#CC1=C(N)Oc2cc3ccccc3cc2C1c1cccs1 (configuration not stated)	S2 tox inconclusive
CCC[C@@H](CNC)NC[C@H](Cc1ccccc1)NCCCCc1ccccc1	ATXN2 expr inh 25µM (no result: S2 tox)
COc1ccc(NC(=O)CSc2nc3sc(C)cc3c(=O)n2C)c(OC)c1	S2 tox inconclusive, Nrf2 inh 18µM
COc1ccc(C)cc1NS(=O)(=O)c1ccc(NC(=O)CN(c2cc([N+](=O)[O-])ccc2C)S(C)(=O)=O)cc1	Nrf2 inh inconclusive
Cc1ccc(C(C(=O)Nc2ccc3c(c2)OCO3)N(C)C(=O)Cc2c[nH]c3ccccc23)cc1 (configuration not stated)	S2 tox inconclusive, Nrf2 inh 23.1µM, A549 viability inconclusive
O=C(COc1ccccc1[N+](=O)[O-])N/N=C/c1ccccn1	Nrf2 activator 11.2µM (no result: ATXN2 expr inh)
COc1ccccc1Cn1cc(C(=O)c2ccc(C)cc2)c(=O)c2cc3c(cc21)OCCO3	A549 viability inconclusive
c1ccc(OCCn2cnc3ccccc32)cc1	none
O=C(Nc1nc(-c2ccc(Cl)s2)cs1)c1ccncc1	Nrf2 inh inconclusive
O=C(O)[C@H](CC(=O)N1C[C@@H]2CCCC[C@H]2C1)Cc1ccccc1	none (no result: S2 tox, Nrf2 inh, A549 viability, Nrf2 activator)
CCOC(=O)c1ccc2c(c1)nc(C1CCN(S(=O)(=O)c3cccs3)CC1)n2CC	ATXN2 expr inh inconclusive, S2 tox inconclusive, Nrf2 inh 26µM, A549 viability inconclusive
NC(=S)N1OC[C@@H]2COc3ccc4ccccc4c3[C@@H]21	ATXN2 expr inh 14.1µM
Cc1ccc(NC(=O)C2CCN(c3ncnc4sc(C)c(C)c34)CC2)cc1S(=O)(=O)N(C)C	ATXN2 expr inh inconclusive, S2 tox inconclusive, Nrf2 inh 23.1µM
O=C(NCC1CCC2(CCN(Cc3cnn(-c4ccc(F)cc4)c3)CC2)O1)c1ccccc1 (configuration not stated)	none (no result: ATXN2 expr inh, Nrf2 inh, A549 viability, Nrf2 activator)
CC(C)CNS(=O)(=O)c1ccc(CCC(=O)N2CCN(c3ccccc3)CC2)cc1	Nrf2 inh 10µM, A549 viability inconclusive
Cc1ccc(-c2cc(C(F)(F)F)c(C#N)c(SCCC#N)n2)o1	Nrf2 activator 7.08µM
CCCS(=O)(=O)N1CCN(c2cc3c(cc2[N+](=O)[O-])n(C)c(=O)n3C)CC1	Nrf2 inh 12µM
COC(=O)CCN(C(=O)C1CCN(S(=O)(=O)c2c(C)noc2/C=C/c2ccccc2F)CC1)c1ccccc1	none (no result: ATXN2 expr inh, S2 tox, Nrf2 inh)
COC(=O)C1=C(C)N(Cc2ccccc2)C(=NCCc2ccccn2)N[C@H]1c1cccc(C(F)(F)F)c1	ATXN2 expr inh 35µM, S2 tox inconclusive
O=C(c1ccc2c(c1)OCCO2)C1CCN(S(=O)(=O)c2ccccc2F)CC1	Nrf2 inh 13µM
CN(C)S(=O)(=O)c1cccc(-c2nn(-c3ccccc3)cc2/C=C2\SC(=S)NC2=O)c1	Nrf2 inh 16.4µM, A549 viability inconclusive
OB(O)c1ccc(B(O)O)cc1	Nrf2 inh inconclusive (no result: ATXN2 expr inh, S2 tox, Nrf2 activator)
CC1CC(NC(=O)c2cc3c(=O)n4ccccc4nc3n2C)CC(C)(C)C1 (configuration not stated)	Nrf2 inh 21µM (no result: S2 tox)
N#CC(C#N)=NNc1ccc2cn[nH]c2c1	ATXN2 expr inh inconclusive, S2 tox 16µM (no result: Nrf2 inh, A549 viability)
Cc1ccc(-c2nc(-c3ccccn3)no2)cc1Cl	ATXN2 expr inh 10µM, Nrf2 inh inconclusive
CCCCCCSc1ccc([C@H]2N[C@@](C)(C(=O)OC)[C@H]3C(=O)N(C)C(=O)[C@@H]23)cc1	ATXN2 expr inh inconclusive, S2 tox inconclusive, Nrf2 inh 26µM
Cc1ncc2c(c1CNC(=O)/C=C/c1cccs1)CCN(C(=O)c1cc(C(C)C)on1)C2	none (no result: ATXN2 expr inh, Nrf2 inh, A549 viability, Nrf2 activator)
C[C@H]1C[C@@H]2[C@H]([C@@H](O)C[C@@]3(C)[C@H]2CC[C@]3(O)C(=O)COC(=O)CCC(=O)O)[C@@]2(C)C=CC(=O)C=C12	none (no result: ATXN2 expr inh, Nrf2 inh, A549 viability, Nrf2 activator)
COc1ccccc1N1CCN(C(=O)c2sc3nc(C)nc(N4CCN(c5ccccn5)CC4)c3c2C)CC1	ATXN2 expr inh inconclusive, Nrf2 inh 14.6µM
Cc1cccc(N(C(=O)CNC(=O)c2ccco2)C(C(=O)NC2CCCCC2)c2cccnc2)c1 (configuration not stated)	none
CC1(C)CC(=O)c2sc(NC(=O)C(C)(C)C)nc2C1	Nrf2 inh inconclusive
CCc1ccc(NC(=O)CSc2ccc(-c3ccccn3)nn2)cc1	ATXN2 expr inh inconclusive, S2 tox inconclusive, Nrf2 inh 21µM, A549 viability inconclusive
O=C(O)c1cc(N/N=C/c2ccc3c(c2)OCO3)ccc1Cl	Nrf2 inh inconclusive
CCc1nnc(SCC(=O)N(CC)c2ccccc2)c2cc3oc(C)cc3n12	Nrf2 activator 5.62µM (no result: ATXN2 expr inh, S2 tox)
COc1ccc2cc(C#N)c(N3CCOCC3)nc2c1	none
O=S(=O)(NCC1CCN(c2ccc(S(=O)(=O)N3CCOCC3)cc2)CC1)c1ccccc1	Nrf2 inh inconclusive
CC(=O)c1ccc(Nc2ccc([N+](=O)[O-])c3nonc23)cc1	S2 tox inconclusive, A549 viability inconclusive, Nrf2 activator 11µM (no result: ATXN2 expr inh)
CCS(=O)(=O)c1c(Nc2cc(C)ccc2C)sc(C(=O)c2ccccc2)c1N	Nrf2 inh 23µM (no result: ATXN2 expr inh, S2 tox)
CCNC(=S)Nc1ccc2cn[nH]c2c1	none
